From PubChem BioAssay come the findings set out here.

A number with no mark means an inactive call. For some of these results: Potency and affinity values are given separately. The source made the active and inactive calls. Unless noted, no rule for the calls is given here.

A short description of assay [1]: antimalarial activity against Dd2 strain (AID 2302;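 active = growth inhibition above 50% at the single 2 µM test dose, taken to imply half-maximal potency below 2 µM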;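 also: 0% = DMSO untreated growth and 100% = chloroquine plus artemisinin killed control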). Conditions: P. falciparum Dd2 in RBCs, LDH growth readout, 72 h; at 2 µM; stronger effect = higher value.
Assay [2] can be described thus: human hepatoma cell viability loss – ATP luminescence, cytotoxicity control for P. falciparum antimalarial project, primary screen (AID 2303;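 active = inhibition above 50%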;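 also: 0% = DMSO wells and 100% = digitonin-killed cells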). Conditions: HepG2 viability, 24-48 h, at 10 µM, stronger effect = higher value.
In assay [3] the target is L-lactate dehydrogenase (Plasmodium falciparum (isolate CDC / Honduras)) (UniProt Q27743). Kind of assay: PfLDH activity inhibition – cell lysate, 3D7 strain, counter-screen for P. falciparum growth inhibition project (AID 2304).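 Also: 0% = vehicle and 100% = reference inhibitor.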 Conditions: P. falciparum 3D7 crude extract, LDH APAD/NBT absorbance; at 2 µM; stronger effect = higher value. In general terms: A counterscreen serves to expose hits that act by an unwanted route or on another target.

Assay [4] in a line: inhibition of 3D7 malaria parasite growth – strain 3D7 (AID 2306).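 Also: 0% = DMSO wells and 100% = chloroquine plus artemisinin control wells.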 The following applies: P. falciparum 3D7 erythrocytic growth, LDH absorbance, 72 h; at 2 µM; stronger effect = higher value.
The target in assay [5] is Calcium-dependent protein kinase 1 (Plasmodium falciparum (isolate 3D7)) (UniProt P62344). The assay can be described thus: PfCDPK1 kinase inhibitors, biochemical, TCAMS library (AID 1159585; cut-off not given, nearly all actives have IC50 up to about 0.98 µM;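 also: inhibitors leave more ATP so luminescence rises with inhibition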). Conditions: recombinant PfCDPK1, Kinase-Glo ATP depletion luminescence. (In Kinase-Glo more light means more ATP remaining.)
Assay [6] deals with Plasmodium falciparum protein kinase 6 (PK6, PF3D7_1337100) (UniProt Q8IDW1). Kind of assay: PfPK6 kinase inhibitors, biochemical, TCAMS library (AID 1159586). The following applies: recombinant PfPK6, Kinase-Glo ATP depletion luminescence.
Assay [7] concerns the target Protein kinase 7 (PK7), Plasmodium falciparum 3D7 (PF3D7_0213400) (UniProt Q7YTF7). Kind of assay: inhibition of Plasmodium PK7 catalytic activity – biochemical, TCAMS antimalarial set, Kinase-Glo luminescence (AID 1159587). Conditions: recombinant PfPK7, Kinase-Glo ATP depletion luminescence.
The target in assay [8] is Calcium-dependent protein kinase 4 (Plasmodium falciparum (isolate 3D7)) (UniProt Q8IBS5). Kind of assay: PfCDPK4 kinase inhibitors, biochemical, TCAMS library (AID 1159588; cut-off not given, nearly all actives have IC50 up to about 0.91 µM). Conditions: recombinant PfCDPK4, Kinase-Glo ATP depletion luminescence.
Calcium-dependent protein kinase 4 (Plasmodium falciparum (isolate 3D7)), sequence (Q8IBS5 whole entry, looked up): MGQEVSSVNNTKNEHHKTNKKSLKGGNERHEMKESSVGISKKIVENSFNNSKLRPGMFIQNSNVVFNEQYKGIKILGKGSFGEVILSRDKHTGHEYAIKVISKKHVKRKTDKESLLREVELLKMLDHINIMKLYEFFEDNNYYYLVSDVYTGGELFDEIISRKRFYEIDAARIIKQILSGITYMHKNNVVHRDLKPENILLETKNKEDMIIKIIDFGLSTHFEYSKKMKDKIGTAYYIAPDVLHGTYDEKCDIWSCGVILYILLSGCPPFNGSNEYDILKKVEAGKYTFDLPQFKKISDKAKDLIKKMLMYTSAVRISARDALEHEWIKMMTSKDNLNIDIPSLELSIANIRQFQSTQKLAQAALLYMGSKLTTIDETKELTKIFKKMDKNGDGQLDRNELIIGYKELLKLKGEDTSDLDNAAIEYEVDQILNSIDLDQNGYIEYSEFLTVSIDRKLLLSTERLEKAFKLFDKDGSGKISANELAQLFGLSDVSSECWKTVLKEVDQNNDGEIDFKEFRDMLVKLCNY

Calcium-dependent protein kinase 1 (Plasmodium falciparum (isolate 3D7)), sequence (P62344 whole entry, looked up): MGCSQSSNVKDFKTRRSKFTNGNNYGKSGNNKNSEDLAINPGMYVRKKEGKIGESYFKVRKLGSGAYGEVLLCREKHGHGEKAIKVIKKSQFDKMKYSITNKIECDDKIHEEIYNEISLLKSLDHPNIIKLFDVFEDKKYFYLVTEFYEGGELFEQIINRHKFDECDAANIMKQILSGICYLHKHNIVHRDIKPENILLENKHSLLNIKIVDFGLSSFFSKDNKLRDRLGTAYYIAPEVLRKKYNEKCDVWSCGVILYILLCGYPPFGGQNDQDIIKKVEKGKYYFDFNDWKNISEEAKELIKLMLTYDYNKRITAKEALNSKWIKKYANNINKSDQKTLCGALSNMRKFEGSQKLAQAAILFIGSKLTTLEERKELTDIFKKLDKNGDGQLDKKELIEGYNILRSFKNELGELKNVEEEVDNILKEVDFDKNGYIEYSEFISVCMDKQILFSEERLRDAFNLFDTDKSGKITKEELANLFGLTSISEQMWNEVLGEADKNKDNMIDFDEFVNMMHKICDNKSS
Protein kinase 7 (PK7), Plasmodium falciparum 3D7 (PF3D7_0213400), sequence (Q7YTF7 1-343): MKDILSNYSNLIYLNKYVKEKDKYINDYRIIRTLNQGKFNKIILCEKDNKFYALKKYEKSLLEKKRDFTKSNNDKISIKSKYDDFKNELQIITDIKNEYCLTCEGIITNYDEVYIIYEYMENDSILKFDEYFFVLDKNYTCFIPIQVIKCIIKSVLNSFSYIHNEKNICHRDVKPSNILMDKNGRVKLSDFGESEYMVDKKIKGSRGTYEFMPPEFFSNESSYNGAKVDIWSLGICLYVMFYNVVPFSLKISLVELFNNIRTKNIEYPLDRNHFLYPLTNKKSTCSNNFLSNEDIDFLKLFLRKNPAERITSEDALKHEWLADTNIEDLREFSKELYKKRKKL
Plasmodium falciparum protein kinase 6 (PK6, PF3D7_1337100), sequence (Q8IDW1 1-305): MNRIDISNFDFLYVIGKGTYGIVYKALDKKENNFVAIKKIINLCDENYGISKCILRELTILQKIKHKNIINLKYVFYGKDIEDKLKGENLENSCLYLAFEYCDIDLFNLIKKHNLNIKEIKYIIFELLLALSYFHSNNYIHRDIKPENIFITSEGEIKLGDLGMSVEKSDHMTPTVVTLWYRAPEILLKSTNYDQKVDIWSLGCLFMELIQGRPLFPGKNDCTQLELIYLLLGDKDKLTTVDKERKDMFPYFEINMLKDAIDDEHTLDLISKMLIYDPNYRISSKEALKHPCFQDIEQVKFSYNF
L-lactate dehydrogenase (Plasmodium falciparum (isolate CDC / Honduras)), sequence (Q27743 whole entry, looked up): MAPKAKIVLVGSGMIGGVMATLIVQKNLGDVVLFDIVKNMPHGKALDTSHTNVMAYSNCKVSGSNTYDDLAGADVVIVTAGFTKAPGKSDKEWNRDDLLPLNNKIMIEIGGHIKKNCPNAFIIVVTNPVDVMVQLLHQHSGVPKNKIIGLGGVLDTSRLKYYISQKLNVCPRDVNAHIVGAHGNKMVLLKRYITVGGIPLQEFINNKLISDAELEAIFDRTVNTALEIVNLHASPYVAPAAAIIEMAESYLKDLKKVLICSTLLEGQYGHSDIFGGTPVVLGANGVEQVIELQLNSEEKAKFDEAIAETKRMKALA

The inhibition is the change of the read-out against control, counted positive when it falls. Turning to `COc1ccc(Cn2c(Nc3cccc(C(F)(F)F)c3)nc3ccc(C(=O)NCCN4CCCC4)cc32)cc1Cl`, the growth inhibition is 6% in assay [1] and 100% (active) in assay [4]. Further, the inhibition was 14% in assay [2] and 2% in assay [3]. The result in assay [5], in assay [6], in assay [7] and in assay [8] was inactive.
Consider `Cc1cc(NC(=O)NCCN2CCC(NS(=O)(=O)c3ccccc3Cl)C2)c2ccccc2n1` (stereo not given), for which the growth inhibition in assay [1] was 43%; in assay [4], 97% (active). The values for the inhibition in assay [2] and in assay [3] were 1% and -5%, respectively. In addition, the result in assay [5], in assay [6], in assay [7] and in assay [8] was inactive.
For the compound `COC(=O)[C@@H](NC(=O)[C@H](CC(C)C)Nc1ccc(C#N)c2ccccc12)c1ccc(O)cc1`, the growth inhibition in assay [1] is 87% (active); in assay [4] it was 98% (active). Further, the inhibition was 4% in assay [2] and 0% in assay [3]. The outcome in assay [5], in assay [6], in assay [7] and in assay [8] was inactive.
As for `COc1ccc(-c2cccc(NC(=O)c3ccc(C#N)cc3)c2)cc1CN1CCCN(C)CC1`, the growth inhibition is 89% (active) in assay [1] and 101% (active) in assay [4]. Further, the inhibition in assay [2] is 22%; in assay [3], -3%. For the same compound, the result in assay [5], in assay [6], in assay [7] and in assay [8] was inactive.
Consider `Cc1cc(NCCC(=O)Nc2ccccc2)nc(NCCc2cccnc2)n1`, for which the results for the growth inhibition in assay [1] and in assay [4] were 4% and 84% (active), respectively. Moreover, the figures for the inhibition in assay [2] and in assay [3] were -1% and -2%, respectively. The result in assay [5], in assay [6], in assay [7] and in assay [8] was inactive.
As to `Cn1nc(-c2cccc(CNC3CCc4ccccc43)c2)c2cnc(NCCCN3CCCC3)nc21` (stereo not given), the growth inhibition was 15% in assay [1] and 99% (active) in assay [4]. For the same compound, the inhibition in assay [2] is 29%; in assay [3], -2%. The outcome in assay [5], in assay [6], in assay [7] and in assay [8] was inactive.
Consider `C=C(C)C1CC=C(CN2CCCC(n3ccc4cc(NC(=O)c5ccco5)ccc43)CC2)CC1` (stereo not given), for which the figures for the growth inhibition in assay [1] and in assay [4] were 95% (active) and 90% (active), respectively. Also, the inhibition was 13% in assay [2] and 1% in assay [3]. The result in assay [5], in assay [6], in assay [7] and in assay [8] was inactive.
Regarding `O=[N+]([O-])c1ccc(-n2nc(Cc3ccccc3)n(Cc3cccc(F)c3)c2=S)c(C(F)(F)F)c1`, the growth inhibition in assay [1] is 100% (active); in assay [4] it was 101% (active). In addition, the figures for the inhibition in assay [2] and in assay [3] were 4% and -3%, respectively. Moreover, the outcome in assay [5], in assay [6], in assay [7] and in assay [8] was inactive.
Take `O=C(NCCCCN1CCC(c2ccc3c(c2OCC(O)c2ccc(Cl)cc2)CCCC3)CC1)c1ccc(-c2ccc(C(F)(F)F)cc2)cc1` (stereo not given): the growth inhibition is 67% (active) in assay [1] and 89% (active) in assay [4]. Also, the values for the inhibition in assay [2] and in assay [3] were 100% (active) and -3%, respectively. Further, the result in assay [5], in assay [6], in assay [7] and in assay [8] was inactive.
Regarding `COc1c(C2=CCN(CCCCNC(=O)c3ccc(-c4ccc(C#N)cc4)cc3)CC2)c(C)cc2c1C(C)(C)CCC2(C)C`, the values for the growth inhibition in assay [1] and in assay [4] were 88% (active) and 92% (active), respectively. Further, the results for the inhibition in assay [2] and in assay [3] were 18% and -2%, respectively. Also, the result in assay [5], in assay [6], in assay [7] and in assay [8] was inactive.
As to `N#Cc1ccc(-c2ccc(C(=O)NC3CCN(CCN4CCc5c(cccc5C(F)(F)F)C4)CC3)cc2)cc1`, the growth inhibition is 51% (active) in assay [1] and 98% (active) in assay [4]. The inhibition in assay [2] was 40%; in assay [3], -1%. Also, the outcome in assay [5], in assay [6], in assay [7] and in assay [8] was inactive.
As for `Cc1cccc2[nH]c(-c3cccc(-c4ccc(NC(=O)Cc5ccccn5)cc4)c3)nc12`, the values for the growth inhibition in assay [1] and in assay [4] were 57% (active) and 94% (active), respectively. Further, the inhibition was 25% in assay [2] and 3% in assay [3]. The result in assay [5], in assay [6], in assay [7] and in assay [8] was inactive.
Regarding `N#Cc1ccc2c(c1)CN(C1CCC(NC(=O)c3cc(-c4ccc(Cl)cc4)cs3)CC1)CCC2` (stereo not given), the growth inhibition was 99% (active) in assay [1] and 101% (active) in assay [4]. Also, the inhibition in assay [2] was 36%; in assay [3], 0%. Moreover, the result in assay [5], in assay [6], in assay [7] and in assay [8] was inactive.
Regarding `CC(C)(C)NCCN(Cc1ccc(-c2ccc(C(F)(F)F)cc2)cc1)C(=O)Cn1c(CCc2cccc(F)c2F)nc(=O)c2ccccc21`, the results for the growth inhibition in assay [1] and in assay [4] were 68% (active) and 99% (active), respectively. Moreover, the values for the inhibition in assay [2] and in assay [3] were 46% and -4%, respectively. Further, the result in assay [5], in assay [6], in assay [7] and in assay [8] was inactive.
For the compound `O=C(Nc1ccc(OC(F)(F)F)cc1)NC1CCN(c2ccnc3ccccc23)C1` (stereo not given), the growth inhibition in assay [1] was 89% (active); in assay [4] it was 101% (active). The results for the inhibition in assay [2] and in assay [3] were 25% and 1%, respectively. In addition, the outcome in assay [5], in assay [6], in assay [7] and in assay [8] was inactive.
Regarding `CCCCN(CCCC)CCCCNc1c2ccccc2nc2ccccc12`, the growth inhibition in assay [1] and in assay [4] was 100% (active) each time. Moreover, the inhibition was 36% in assay [2] and 0% in assay [3]. Further, the result in assay [5], in assay [6], in assay [7] and in assay [8] was inactive.
Turning to `O=C(Nc1ccc(Cl)cc1)NC1CCN(CCCCCNC(=O)[C@@H]2C[C@H]2c2ccc(Cl)c(Cl)c2)CC1`, the growth inhibition in assay [1] is 18%; in assay [4] it was 102% (active). The inhibition in assay [2] was 51% (active); in assay [3], 4%. Further, the outcome in assay [5], in assay [6], in assay [7] and in assay [8] was inactive.
For the compound `C=CCc1cccc(OC)c1OCCCON1C(N)=NC(N)=NC1(C)C`, the growth inhibition in assay [1] was 95% (active); in assay [4] it was 94% (active). The inhibition in assay [2] is 58% (active); in assay [3], -1%. The result in assay [5], in assay [6], in assay [7] and in assay [8] was inactive.
Consider `O=C(NC1CCCCN(Cc2ccccc2O)C1)c1cccc(C(F)(F)F)c1` (stereo not given), for which the growth inhibition was 64% (active) in assay [1] and 93% (active) in assay [4]. Moreover, the values for the inhibition in assay [2] and in assay [3] were -4% and -6%, respectively. Further, the outcome in assay [5], in assay [6], in assay [7] and in assay [8] was inactive.
For the compound `CN(C)CCNCc1ccc(-c2ccc(-c3nc4ccccc4[nH]3)s2)cc1`, the values for the growth inhibition in assay [1] and in assay [4] were 100% (active) and 101% (active), respectively. Besides, the inhibition is -2% in assay [2] and 1% in assay [3]. The result in assay [5], in assay [6], in assay [7] and in assay [8] was inactive.
